# Reference: PubChem BioAssay (NCI)
# This is part of a sample that, as a whole, favours compounds with a hit. Of some 83,000 tested, about 20% had one in any assay.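 Each cell line was grown in a 96-well plate and treated with one concentration of compound for 48 hours. Values below 10 were considered active.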 Calls of active or inactive are those of the source.
# Tested on: T-47D breast
# Assay: NCI-60 one-dose screen, 48 h (100 = growth as untreated, 0 = no growth, -100 = all killed)
# Settings: 10 µM unless noted
# Procedure: Growth inhibition of the T-47D human tumor cell line is measured as a screen for anti-cancer activity. Cells are grown in 96 well plates and exposed to the test compound for 48 hours. Compounds are tested at a single concentration, which is 10^-5 M for most compounds. The reported endpoint is percent growth (GI% or GIPRCNT), where numbers from 0 - 100% represent growth inhibition, and numbers from -100% - 0 represent cell death. For example, a value of 40 represents 60% growth inhibition. A value of 0 means no net growth occurred over the course of the experiment. A value of -40 indicates 40% of cells at the beginning of the experiment died by the end of the experiment. A value of -100 means all cells are dead at the end of the experiment.
# NCI-60 Human Tumor Cell Lines Screen was performed using the standard one-dose NCI protocol, which is described in more detail at https://dtp.cancer.gov/discovery_development/nci-60/default.htm.
# Compounds with GIPRCNT values below 10 were considered active. Activity score was based on GIPRCNT using the following formula: […]
# Score is 0 for GIPRCNT values of 100 or above, 50 for GIPRCNT values of 0, and 100 for GIPRCNT values of -100.
row,Compound,growth
1,Cc1cccc(-c2cc(O)c(C(=O)N3CCOCC3)s2)c1,18.9% (inactive)
2,CCN(CC)c1ccc(Nc2ccc(CC(=O)c3ccccc3)cc2)cc1,74.3% (inactive)
3,CCNCCNc1cc(C2CCCC2)c(C#N)c2nc3ccccc3n12,13.8% (inactive)
4,CCC(C)NCc1ccccc1 (stereo not given),89.4% (inactive)
5,N=C(N)c1ccc(-c2ccc(-c3ccc(Cl)c(Cl)c3)o2)cc1,64.3% (inactive)
6,Clc1ccc(-c2cn(-c3ccccc3)c(-c3ccccc3)n2)cc1,56.7% (inactive)
7,NC(=S)N/N=C/C(=O)O,40.9% (inactive)
8,Cc1nc(Nc2ccc(NC(=S)Nc3ccccc3)cc2)nc2nc(Nc3ccc(S(=O)(=O)O)cc3)[nH]c(=O)c12,87.3% (inactive)
9,C#CC[C@H](N)C(=O)O,102% [20 µM] (inactive)
10,CN1CCC(=C2c3ccccc3C=Cc3ccccc32)CC1,72.6% (inactive)
11,COc1cc2c(O)n(CCCn3ccnc3)c3c4cnc5cccc(c(=O)c3c2cc1OC)c54,-6.91% (active)
12,N=c1ccn2c(n1)OC1C(O)C(CO)OC12 (stereo not given),61% (inactive)
13,Cc1nn(-c2ccccc2)c2c1C(c1ccc([N+](=O)[O-])cc1)C(C#N)=C(N)O2 (stereo not given),98.4% (inactive)
14,O=C(c1ccccc1)c1ccc(Cl)c([N+](=O)[O-])c1,71.5% (inactive)
15,CC(=[N-])N1CCC[C@@H](Nc2c3ccccc3nc3ccccc23)C1.[Cl][Pt].[NH-]CCC[NH-],14.8% (inactive)
16,Cc1c(C(N)=O)sc2nc(C)n(/N=c3\scc(-c4ccccc4)n3Cc3ccccc3)c(=O)c12,34.7% (inactive)
17,CCN(CCO)CC(=O)c1cc(Cl)cc(Cl)c1Cl,84% (inactive)
18,CCOC(=O)C(O)C(O)(c1ccccc1)c1ccccc1 (stereo not given),93.6% (inactive)
19,C=C1C(=O)O[C@H]2[C@H]1CC/C(COC(=O)/C=C\C(=O)NCc1ccc(Cn3c(=O)sn(CCCC)c3=O)cc1)=C\CC[C@@]1(C)O[C@@H]21,-39% (active)
20,COc1ccc(O)c(-c2cc(-c3ccccc3)c(C#N)c(=O)[nH]2)c1,79.3% (inactive)

row,Compound,growth
1,Cc1ccc(/C=C(\C#N)n2nnc3cc(Cl)c(Cl)cc32)cc1,15.1% (inactive)
2,C/C(Cc1ccc(Cl)cc1)=C(/c1ccc(Cl)cc1)c1ccc(OCCN(C)C)cc1,47.9% (inactive)
3,COc1cc2ccccc2cc1C(=O)NC(=S)Nc1ccc(-c2nc3ccccc3[nH]2)cc1,76.9% (inactive)
4,COc1ccc(C2CC(c3ccccc3)=NN2c2nc(C)c(C(C)=O)s2)cc1 (stereo not given),99.7% (inactive)
5,Cc1cn(C2CCCCC2)c(=O)[nH]c1=O,108% (inactive)
6,CC(=O)Nc1ccc(C(=O)/C=C/c2ccccc2)cc1,74.9% (inactive)
7,COc1cccc(-c2nc3sccn3c2-c2ccnc(NCCNS(=O)(=O)c3c(Cl)cccc3Cl)c2)c1,6.81% (active)
8,COc1ccc(/C=C2\C=C(c3ccccc3)N(CCc3ccccc3)C2=O)cc1OC,8% (active)
9,CSc1ncc(C)c(Nc2ccc(Cl)cc2)n1,119% (inactive)
10,COc1ccc(/C(C)=C(\c2ccc(Cl)cc2)c2ccc(OCCCN(C)C)cc2)cc1F,67.5% (inactive)
11,CCNCCNc1cc(-c2ccc(C#N)cc2)c(C#N)c2nc3ccccc3n12,37.5% (inactive)
12,COc1ccc(/C=C2\COc3ccc(O)cc3C2=O)c(OC)c1,56.4% (inactive)
13,N#C/C(=C\c1ccc2c(c1)OCO2)n1nnc2ccccc21,26.2% (inactive)
14,CNC=O,98.3% (inactive)
15,COc1ccc(-c2cc(-c3cc(OC)ccc3OC)[nH]c(=O)c2C#N)cc1,63.8% (inactive)
16,COc1ccc(/C(C)=C(\c2ccc(Cl)cc2)c2ccc(OCCN3CCCC3)cc2)cc1F,50.7% (inactive)
17,Cc1ccc(NC(=O)C(Cl)Cl)cc1,96.6% (inactive)
18,CCCCCOC(=O)c1cccc(NC(=O)CN(CC)CC)c1,91.9% (inactive)
19,O=C1N(c2ccccc2)C(=S)N[C@]12[C@H](c1ccccc1)C1CCCN1[C@]21C(=O)NC2C=CC(Cl)=C[C@H]21 (stereo not given in full),79.6% (inactive)
20,CN(C)CCC(O)(Cc1ccccc1)c1ccccc1 (stereo not given),96.4% (inactive)
